In the library only some 17% were active in any assay of this set; here they are far more common.
TDP1 cell noCPT: qHTS for Inhibitors of human tyrosyl-DNA phosphodiesterase 1 (TDP1): qHTS in cells in absence of CPT; DT40 Tdp1-/- hTDP1 cells, no CPT, ATP luminescence, 48 h; Potency, µM (titrated, usually from 46.2 µM), usual class: inhibitors; actives 15% (n = 420,000); AID 686978, 2013; also: nearly all actives have a fitted effect of over 55% in size
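Cells were dispensed at 400 per well, compounds added by pin tool, plates incubated ≥48 hr at 37 °C, then CellTiter-Glo added for 30 min at room temperature before luminescence reading. Line: DT40 Tdp1-/- complemented with hTDP1; camptothecin omitted.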
TGFb inhibitor: TGF-b pathway inhibition; actives 1.2% (n = 410,000); AID 588855; HepG2 CAGA-GFP TGF-b/SMAD3 reporter, GFP fluorescence, 18 h; TGF-beta stimulated, 500 pg/mL final; Potency, µM (doses to about 46.1 µM), most hits filed as inhibitors; also: nearly all actives have a fitted effect of over 65% in size
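First, reporter cells (HEPG2 CAGA-GFP) rested 2 h at 37 degrees C. Next, compounds were pinned in and TGF-beta added to 500 pg/mL final. After 18 h, GFP was imaged per cell and summed per well.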
TDP1 cell CPT: growth inhibition of DT40 Tdp1-/-;hTDP1 cells with camptothecin (screen for TDP1 inhibitors); Potency, µM (doses to about 46.2 µM), most hits filed as inhibitors; AID 686979; chicken DT40 Tdp1-/-;hTDP1 cells + 20 nM CPT, ATP luminescence, 48 h; actives 12% (n = 420,000); also: nearly all actives have a fitted effect of over 55% in size
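Chicken DT40 Tdp1-/- cells stably complemented with human TDP1 were seeded at 400 cells/well in medium containing 20 nM camptothecin, exposed to pin-transferred compounds, and grown at 37 °C for at least 48 hr. Viability was read as ATP luminescence.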
HepG2 viability: kills HepG2 cells in TGF-b inhibitor counter-screen; Potency, µM (highest dose often 46.1 µM), most hits filed as cytotoxic; AID 588856; actives 0.76% (n = 410,000); HepG2 CAGA-GFP viability, ATP luminescence, 18 h
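HepG2 CAGA-GFP cells (1000/well, DMEM with 1% FBS) received compound, then TGF-beta at 500 pg/mL final, and were incubated 18 hours at 37 degrees C. Viability was read by CellTiter-Glo luminescence. Media-only wells were set as complete cell-killing and DMSO as no toxicity.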
HT1080 IDH1KD tx: HT-1080 IDH1 knockdown cell toxicity (counter line). actives 2% (n = 360,000). AID 686971. Potency, µM (highest dose often 46.1 µM), hits mostly cytotoxic. HT-1080 IDH1 knockdown viability, ATP luminescence, 48 h
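HT-1080-IDH1KD cells (IDH1 knocked down), 750/well in RPMI with 5% FBS, treated with compound 48 h at 37 degrees C. Viability by CellTiter-Glo luminescence, normalised to DMSO and no-cell wells; concentration-response curves classed.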
HT1080NT lethal: kills 2HG-producing HT-1080-NT fibrosarcoma cells | AID 686970 | Potency, µM (highest dose often 46.1 µM), usual class: cytotoxic | actives 1.6% (n = 360,000) | HT-1080-NT fibrosarcoma viability, CellTiter-Glo ATP luminescence, 48 h;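 also: NT is the 2HG producing partner of a matched IDH1 knockdown line; nearly all actives have a fitted effect of over 55% in size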
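Fibrosarcoma NT cells, 750 per well in 5% FBS RPMI, were exposed to compound for 48 hours. Viability: CellTiter-Glo luminescence.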
Large screens that a line does not name were inactive. Calls follow the shape of the dose curve; as a rule, active = well fitted curve in the direction sought with a large enough effect; inconclusive = small, poorly fitted or top-dose-only effect, or another doubt; inactive = no such curve, though single readings can be large; an effect the other way counts as inactive or inconclusive.

CCOc1ccc(C(=O)Nc2ccc3nc(Nc4cccc(C(F)(F)F)c4)cc(C)c3c2)cc1OCC	TDP1 cell noCPT 5.2µM, TDP1 cell CPT 18µM (no result: HT1080 IDH1KD tx, HT1080NT lethal)
NC(=O)N/N=C/c1cn(-c2ccccc2)nc1-c1cccs1	TDP1 cell noCPT inconclusive, TDP1 cell CPT 16µM, HT1080 IDH1KD tx 10µM, HT1080NT lethal 23µM
CN(C(=O)c1cccc(NC(=O)Cc2cccc(NC(=O)C3CCCN(C(=O)C4CCCC4)C3)c2)c1)C1CCC1 (stereo unspecified)	TDP1 cell noCPT inconclusive, TGFb inhibitor inconclusive, TDP1 cell CPT 16µM
Cc1c(C(=O)N(C)C2CCOC2)cnn1-c1ncc2c(n1)-c1ccccc1CCC2 (stereo unspecified)	none (no result: TGFb inhibitor, HepG2 viability, HT1080 IDH1KD tx, HT1080NT lethal)
CCc1ccc(-c2cc(C)no2)cc1S(=O)(=O)Nc1cc(OC)c(OC)c(OC)c1	TDP1 cell noCPT 16.4µM, TGFb inhibitor inconclusive, TDP1 cell CPT 16.4µM (no result: HT1080 IDH1KD tx, HT1080NT lethal)
COc1ccc(C(C)(NC(C)=O)c2nc(-c3cccc(F)c3)cs2)cc1 (stereo unspecified)	TDP1 cell noCPT inconclusive, TDP1 cell CPT inconclusive
COc1ccc(OCC(O)CN2CC(C)OC(C)C2)cc1 (stereo unspecified)	none
CCOC(=O)N1CCN(C/C(C)=C/c2ccccc2)CC1	none
Cn1c(=O)n(C)c2cc(CNCc3ccccc3Cl)ccc21	TDP1 cell noCPT inconclusive, TDP1 cell CPT inconclusive (no result: HT1080 IDH1KD tx, HT1080NT lethal)
O=S(=O)(c1cccc(Br)c1)N1CCN(c2ncnc3scc(-c4ccccc4)c23)CC1	TDP1 cell noCPT inconclusive, TGFb inhibitor inconclusive, TDP1 cell CPT inconclusive
CCc1ccc(Nc2c([N+](=O)[O-])c(=O)oc3ccccc23)cc1	TDP1 cell noCPT 7.3µM, TGFb inhibitor inconclusive, TDP1 cell CPT inconclusive
COCCCNC(=O)CC1C[C@H](C(=O)N2CCOCC2)[C@@]2(C)c3[nH]c4ccccc4c3CCN2C1=O (stereo partly specified)	none
COC(=O)c1sc(NC(=O)CN2CCN(c3cccc(Cl)c3)CC2)c(C(=O)OC)c1C	TDP1 cell noCPT 33µM, TDP1 cell CPT 29µM
NC(=O)c1nsc(C(=O)N(c2cccc(F)c2)C(C(=O)NCc2ccccc2)c2ccc(O)cc2)c1N (stereo unspecified)	TDP1 cell noCPT 20.6µM, TDP1 cell CPT inconclusive
O=C(/C=C/c1ccccc1[N+](=O)[O-])Nc1ccc(S(=O)(=O)Nc2ncccn2)cc1	none
Cc1ccc(S(=O)(=O)N(C)C)cc1NC(=S)NC(=O)C12CC3CC(CC(C3)C1)C2	TDP1 cell noCPT 8.2µM, TDP1 cell CPT 9.2µM
CCN1CCN(c2ccc(S(=O)(=O)N3CCCCC3)cc2NC(=O)/C=C/c2ccc(OC(F)F)cc2)CC1	TDP1 cell noCPT inconclusive, TGFb inhibitor inconclusive, TDP1 cell CPT inconclusive
C/C(=N\NC(=S)Nc1cccc(C)c1)c1cccc(N)c1	TDP1 cell noCPT 0.92µM, TDP1 cell CPT 0.92µM
COc1ccccc1CNC(=O)CNC(=O)N1CC(=O)Nc2ccccc21	none
O=C([C@@H]1CC=C[C@@H]2CCN(C3CCCCC3)C(=O)[C@@H]21)N1CCOCC1	none (no result: HT1080 IDH1KD tx, HT1080NT lethal)
CCc1nc2ccc(C(=O)Nc3cc(-c4ccccc4)ccc3OC)cn2c1N(C)Cc1nccs1	TDP1 cell noCPT 9.2µM, TGFb inhibitor inconclusive, TDP1 cell CPT 13µM, HT1080 IDH1KD tx 23µM, HT1080NT lethal inconclusive
CCc1ccccc1NC(=O)c1ccc(F)c(S(=O)(=O)N2CCN(c3ccccc3OC)CC2)c1	TDP1 cell noCPT 13µM, TDP1 cell CPT 15µM (no result: HT1080 IDH1KD tx, HT1080NT lethal)
Cc1onc(-c2ccccc2)c1C(=O)Nc1nnc(CC(C)(C)C)s1	none
Cc1ccc(S(=O)(=O)N(C)CC(=O)N2CCN(C(=O)c3ccco3)CC2)cc1	none
COc1ccc(-c2csc3ncnc(N4CCN(S(=O)(=O)c5ccc(C)cc5)CC4)c23)cc1	TDP1 cell noCPT 14.6µM, TDP1 cell CPT inconclusive
CCC(C(=O)O)n1nc(-c2ccccc2)c2cc(Cl)ccc21 (stereo unspecified)	none
Cc1ccccc1COC[C@H](CC(C)C)N1CCN(C(=O)c2cccc(C(F)(F)F)c2)CCC1=O	TDP1 cell noCPT 13µM, TDP1 cell CPT 16µM
O=C(Cn1c(C(F)(F)F)nc2ccccc21)N=Nc1c(O)[nH]c2ccc(Br)cc12	TDP1 cell noCPT 18µM, TDP1 cell CPT inconclusive
CSc1ncccc1C(=O)OCC(=O)Nc1cc(C(F)(F)F)ccc1N1CCOCC1	HT1080 IDH1KD tx inconclusive
Oc1cccc2c(NC(=S)Nc3ccc(OC(F)F)cc3)cccc12	TDP1 cell noCPT 18µM
COc1ccc(C(CC(=O)N2CCN(c3ccccc3)CC2)c2c(OC)cc(OC)c3ccc(=O)oc23)cc1 (stereo unspecified)	TDP1 cell noCPT inconclusive, TGFb inhibitor inconclusive, TDP1 cell CPT 20.6µM
CC(=O)c1ccc(NC(=O)CSc2nnc(N)s2)cc1	none (no result: HT1080 IDH1KD tx, HT1080NT lethal)
Cc1ccc(S(=O)(=O)N/N=C\c2ccccc2OCc2ccccc2)cc1	TDP1 cell noCPT 18µM, TGFb inhibitor inconclusive, TDP1 cell CPT inconclusive, HT1080 IDH1KD tx inconclusive, HT1080NT lethal inconclusive
CC(=O)N1CCN(C(=O)CNC(=O)c2ccc(C)s2)CC1	none
CCCN(CCC)C(=O)c1nn(C)c2c1CSc1ccc(C)cc1-2	TDP1 cell noCPT 18µM, TDP1 cell CPT inconclusive (no result: HT1080 IDH1KD tx, HT1080NT lethal)
Cn1c(=O)n(C)c2cc([N+](=O)[O-])c(N3CCN(C(=O)c4ccccc4Br)CC3)cc21	TDP1 cell noCPT 21µM, TDP1 cell CPT inconclusive, HT1080NT lethal inconclusive
CCOC(=O)C1=C(CSc2nc(CC)c(C)cc2C#N)OC(N)=C(C#N)C1c1ccccc1 (stereo unspecified)	TDP1 cell noCPT 23µM, TDP1 cell CPT 3.3µM
Cc1ccc(C(=O)CCNc2cccc(Br)c2)o1	TDP1 cell noCPT 18µM, TDP1 cell CPT 21µM
COc1cc(CN2CCN(Cc3ccccc3C(F)(F)F)CC2)cc(OC)c1OC	TDP1 cell noCPT 26µM, TDP1 cell CPT inconclusive
Cc1nn(C)c(C)c1S(=O)(=O)N1CCCC(C(=O)N2CCN(c3ccc(Cl)cc3)CC2)C1 (stereo unspecified)	TDP1 cell noCPT 6.5µM, TDP1 cell CPT 12µM, HT1080 IDH1KD tx inconclusive
